Reference: PubChem BioAssay (EPA / NIEHS)
Active and inactive are the calls of the source. Rule for the calls: active = hit-call score of the fitted dose curve at least 0.9, where 1 is the maximum; inactive = score below 0.9.

Tests used:
Conditions in all cases: mRNA level, 48 h; actives raise or lower the signal
BCL2L11 (gene 10018) = assay: LTEA_HepaRG_BCL2L11: Life Technologies and Expression Analysis (LTEA) Assay for Bcl-2 (BCL2L11) gene using HepaRG (AID 2283473)
Outline: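 Differentiated human HepaRG cells in serum-free induction medium were exposed in duplicate for 48 h to eight concentrations (top 100 uM, half-log steps, 0.5% DMSO). BCL2L11 mRNA was quantified by TaqMan qRT-PCR, normalized to ACTB/GAPDH/POLR2A, bidirectional fit versus DMSO.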

[1] = read-out: Apolipoprotein A-V (APOA5) gene, APOA5 (gene 116519); assay: LTEA_HepaRG_APOA5: Life Technologies and Expression Analysis (LTEA) Assay for Apolipoprotein A-V (APOA5) gene using HepaRG (AID 2283474)
Outline: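 Differentiated human HepaRG cells were exposed in duplicate for 48 h to eight half-log concentrations from 100 uM in 0.5% DMSO. APOA5 mRNA was quantified by TaqMan qRT-PCR, normalized to ACTB, GAPDH and POLR2A, and fitted bidirectionally against DMSO.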

[2] = read-out: Apoptosis regulator Bcl-2 (Homo sapiens) (UniProt P10415); assay: LTEA_HepaRG_BCL2: Life Technologies and Expression Analysis (LTEA) Assay for Bcl-2 gene using HepaRG (AID 2283475)
Outline: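 HepaRG, plated 48 h then switched to serum-free induction medium; dosed 48 h, 8 conc. (max 100 uM, half-log steps), duplicate, 0.5% DMSO. Lysis in RLT, RNA isolated, TaqMan qRT-PCR for BCL2; ACTB/GAPDH/POLR2A normalisation; bidirectional fit vs DMSO.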

[3] = read-out: Cytochrome P450 (CYP24A1), CYP24A1 (gene 1591); assay: LTEA_HepaRG_CYP24A1: Life Technologies and Expression Analysis (LTEA) Assay for Cytochrome P450 (CYP24A1) using HepaRG (AID 2283478)
Outline: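 Differentiated HepaRG cells, pre-cultured 48 h, were exposed in duplicate for 48 h in serum-free induction medium to 8 half-log concentrations (top 100 uM, 0.5% DMSO). CYP24A1 mRNA was quantified by TaqMan qRT-PCR, normalized to ACTB/GAPDH/POLR2A, fitted bidirectionally versus DMSO.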

[4] = read-out: Cytochrome P450 (CYP1A2), CYP1A2 (gene 1544); assay: LTEA_HepaRG_CYP1A2: Life Technologies and Expression Analysis (LTEA) Assay for Cytochrome P450 (CYP1A2) using HepaRG (AID 2283479)
Outline: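 Differentiated human HepaRG cells in serum-free induction medium were exposed in duplicate for 48 h to 8-point half-log concentrations up to 100 uM in 0.5% DMSO. CYP1A2 mRNA measured by qRT-PCR, normalized to ACTB, GAPDH, POLR2A; bidirectional fit vs DMSO.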

[5] = read-out: cysteine-aspartic acid protease (CASP8), CASP8 (gene 841); assay: LTEA_HepaRG_CASP8: Life Technologies and Expression Analysis (LTEA) Assay for cysteine-aspartic acid protease (CASP8) using HepaRG (AID 2283480)
Outline: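 Differentiated human HepaRG cells, plated 48 h then switched to serum-free induction medium, were exposed in duplicate for 48 h to 8 half-log concentrations up to 100 uM in 0.5% DMSO. CASP8 mRNA was quantified by qRT-PCR, normalized to ACTB/GAPDH/POLR2A.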

[6] = read-out: Cytochrome P450 (CYP2B6), CYP2B6 (gene 1555); assay: LTEA_HepaRG_CYP2B6: Life Technologies and Expression Analysis (LTEA) Assay for Cytochrome P450 (CYP2B6) using HepaRG (AID 2283481)
Outline: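 Differentiated HepaRG cells, serum-free induction medium, exposed 48 h in duplicate to 8-point half-log concentrations from 100 uM in 0.5% DMSO. CYP2B6 mRNA by qRT-PCR, normalized to ACTB, GAPDH, POLR2A; bidirectional fit versus DMSO.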

[7] = read-out: Cytochrome P450 2C19 (Homo sapiens) (UniProt P33261); assay: LTEA_HepaRG_CYP2C19: Life Technologies and Expression Analysis (LTEA) Assay for CYP2C19 using HepaRG (AID 2283482)
Outline: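 Differentiated human HepaRG cells were exposed for 48 h in serum-free induction medium to 8 concentrations (top 100 uM, half-log steps, 0.5% DMSO). CYP2C19 mRNA was measured by qRT-PCR, normalized to ACTB/GAPDH/POLR2A, and fitted bidirectionally against DMSO.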

CYP2C8 (gene 1558) = assay: LTEA_HepaRG_CYP2C8: Life Technologies and Expression Analysis (LTEA) Assay for CYP2C8 using HepaRG (AID 2283483)
Outline: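 Differentiated human HepaRG cells were exposed for 48 h in serum-free induction medium to eight half-log concentrations up to 100 uM in 0.5% DMSO, in duplicate. CYP2C8 mRNA was measured by TaqMan qRT-PCR, normalized to ACTB, GAPDH and POLR2A, and fitted bidirectionally against DMSO.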

CYP2C9 (gene 1559) = assay: LTEA_HepaRG_CYP2C9: Life Technologies and Expression Analysis (LTEA) Assay for CYP2C9 using HepaRG (AID 2283484)
Outline: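 Differentiated human HepaRG cells were exposed 48 h in serum-free induction medium to eight half-log concentrations up to 100 uM in 0.5% DMSO. CYP2C9 mRNA was measured by qRT-PCR, normalized to ACTB, GAPDH and POLR2A, and fitted bidirectionally against DMSO.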

CYP4A11 (gene 1579) = assay: LTEA_HepaRG_CYP4A11: Life Technologies and Expression Analysis (LTEA) Assay for CYP4A11 using HepaRG (AID 2283486)
Outline: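 Differentiated HepaRG cells, serum-free induction medium, exposed 48 h in duplicate to 8-point half-log series from 100 uM in 0.5% DMSO. CYP4A11 mRNA measured by qRT-PCR, normalized to ACTB, GAPDH, POLR2A; bidirectional fit versus DMSO.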

[8] = read-out: Cytochrome P450 3A4 (Homo sapiens) (UniProt P08684); assay: LTEA_HepaRG_CYP3A4: Life Technologies and Expression Analysis (LTEA) Assay for CYP3A4 using HepaRG (AID 2283487)
Outline: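 Differentiated HepaRG cells in serum-free induction medium exposed in duplicate for 48 h to 8 half-log concentrations up to 100 uM in 0.5% DMSO. CYP3A4 mRNA measured by qRT-PCR normalized to ACTB, GAPDH and POLR2A; bidirectional fit versus DMSO.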

[9] = read-out: DNA damage-inducible transcript 3 (DDIT3), DDIT3 (gene 1649); assay: LTEA_HepaRG_DDIT3: Life Technologies and Expression Analysis (LTEA) Assay for DNA damage-inducible transcript 3 (DDIT3) using HepaRG (AID 2283488)
Outline: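 HepaRG plated 48 h, switched to serum-free induction medium, dosed 48 h (100 uM top, half-log, 8 pts, 0.5% DMSO, n=2); RNA isolated; DDIT3 by qRT-PCR; bidirectional curve fit vs DMSO.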

[10] = read-out: Pro-epidermal growth factor (Homo sapiens) (UniProt P01133); assay: LTEA_HepaRG_EGF: Life Technologies and Expression Analysis (LTEA) Assay for Epidermal growth factor (EGF) using HepaRG (AID 2283489)
Outline: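 Differentiated human HepaRG cells, plated 48 h then switched to serum-free induction medium, were exposed for 48 h to test chemicals (8-point half-log series, top 100 uM, 0.5% DMSO). EGF mRNA was quantified by qRT-PCR, normalized to ACTB, GAPDH, POLR2A.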

[11] = read-out: Early growth response protein 1 (EGR1) transcription factor, EGR1 (gene 1958); assay: LTEA_HepaRG_EGR1: Life Technologies and Expression Analysis (LTEA) Assay for Early growth response protein 1 (EGR1) transcription factor using HepaRG (AID 2283490)
Outline: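 Differentiated human HepaRG cells in serum-free induction medium were exposed in duplicate for 48 h to eight concentrations (top 100 uM, half-log steps) in 0.5% DMSO. EGR1 mRNA was quantified by qRT-PCR, normalized to ACTB, GAPDH and POLR2A, and fitted bidirectionally versus DMSO.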

[12] = read-out: Cytochrome P450 3A7 (Homo sapiens) (UniProt P24462); assay: LTEA_HepaRG_CYP3A7: Life Technologies and Expression Analysis (LTEA) Assay for CYP3A7 using HepaRG (AID 2283492)
Outline: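 HepaRG cells plated 48 h, then dosed in serum-free induction medium for 48 h at 8 concentrations (top 100 uM, half-log steps, 0.5% DMSO). CYP3A7 mRNA by qRT-PCR, normalised to ACTB/GAPDH/POLR2A; bidirectional fit versus DMSO.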

CYP2E1 (gene 1571) = assay: LTEA_HepaRG_CYP2E1: Life Technologies and Expression Analysis (LTEA) Assay for CYP2E1 using HepaRG (AID 2283485)
Outline: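 Human liver line HepaRG, plated 48 h, then serum-free induction medium + chemical x 48 h; 8-pt CRC from 100 uM, half-log, 0.5% DMSO, n=2. Readout: CYP2E1 mRNA qRT-PCR vs ACTB/GAPDH/POLR2A; bidirectional fit vs DMSO.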

[13] = read-out: Ezrin (EZR), EZR (gene 7430); assay: LTEA_HepaRG_EZR: Life Technologies and Expression Analysis (LTEA) Assay for Ezrin (EZR) using HepaRG (AID 2283491)
Outline: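 Differentiated human HepaRG cells, 48 h after plating, were exposed in serum-free induction medium for 48 hours to eight half-log concentrations up to 100 uM in 0.5% DMSO. EZR mRNA was measured by TaqMan qRT-PCR, normalized to ACTB, GAPDH and POLR2A, and fitted bidirectionally against DMSO.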

Caspase-3 (Homo sapiens) = Caspase-3 (Homo sapiens) (UniProt P42574); assay: LTEA_HepaRG_CASP3: Life Technologies and Expression Analysis (LTEA) Assay for cysteine-aspartic acid protease (CASP3) using HepaRG (AID 2283477)
Outline: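 Differentiated human HepaRG cells in serum-free induction medium were exposed 48 h to 8-point half-log concentrations from 100 uM (0.5% DMSO vehicle). CASP3 mRNA was measured by qRT-PCR, normalised to ACTB, GAPDH and POLR2A, with bidirectional fitting against DMSO.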

[14] = read-out: Bcl-2 (BID) gene, BID (gene 637); assay: LTEA_HepaRG_BID: Life Technologies and Expression Analysis (LTEA) Assay for Bcl-2 (BID) gene using HepaRG (AID 2283476)
Outline: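 Transcript levels of BID, measured by qRT-PCR and normalized to three housekeeping genes, were fitted bidirectionally against DMSO controls. Cells were HepaRG, dosed 48 h at up to 100 uM.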

Measured: AC50

Sequence of Apoptosis regulator Bcl-2 (Homo sapiens) (P10415 whole entry, looked up): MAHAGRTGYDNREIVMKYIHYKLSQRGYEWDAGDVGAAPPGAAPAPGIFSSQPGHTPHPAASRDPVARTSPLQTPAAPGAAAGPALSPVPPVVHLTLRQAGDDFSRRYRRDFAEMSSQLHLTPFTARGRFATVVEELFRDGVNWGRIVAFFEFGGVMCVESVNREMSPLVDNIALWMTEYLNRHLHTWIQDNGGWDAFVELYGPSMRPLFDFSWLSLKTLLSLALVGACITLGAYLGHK
Sequence of Cytochrome P450 2C19 (Homo sapiens) (P33261 whole entry, looked up): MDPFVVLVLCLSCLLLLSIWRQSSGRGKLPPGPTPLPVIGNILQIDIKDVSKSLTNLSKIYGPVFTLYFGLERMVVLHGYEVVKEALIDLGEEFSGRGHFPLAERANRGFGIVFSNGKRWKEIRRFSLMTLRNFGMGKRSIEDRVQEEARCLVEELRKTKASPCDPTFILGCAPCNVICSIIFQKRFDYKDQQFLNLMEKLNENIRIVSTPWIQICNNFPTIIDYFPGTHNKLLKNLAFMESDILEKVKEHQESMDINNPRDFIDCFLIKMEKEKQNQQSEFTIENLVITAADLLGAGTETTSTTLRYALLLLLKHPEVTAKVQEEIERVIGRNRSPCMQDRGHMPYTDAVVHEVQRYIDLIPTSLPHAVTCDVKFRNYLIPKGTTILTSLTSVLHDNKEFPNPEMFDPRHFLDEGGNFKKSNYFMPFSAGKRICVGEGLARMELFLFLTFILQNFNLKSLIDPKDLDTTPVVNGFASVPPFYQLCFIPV
Sequence of Cytochrome P450 3A7 (Homo sapiens) (P24462 whole entry, looked up): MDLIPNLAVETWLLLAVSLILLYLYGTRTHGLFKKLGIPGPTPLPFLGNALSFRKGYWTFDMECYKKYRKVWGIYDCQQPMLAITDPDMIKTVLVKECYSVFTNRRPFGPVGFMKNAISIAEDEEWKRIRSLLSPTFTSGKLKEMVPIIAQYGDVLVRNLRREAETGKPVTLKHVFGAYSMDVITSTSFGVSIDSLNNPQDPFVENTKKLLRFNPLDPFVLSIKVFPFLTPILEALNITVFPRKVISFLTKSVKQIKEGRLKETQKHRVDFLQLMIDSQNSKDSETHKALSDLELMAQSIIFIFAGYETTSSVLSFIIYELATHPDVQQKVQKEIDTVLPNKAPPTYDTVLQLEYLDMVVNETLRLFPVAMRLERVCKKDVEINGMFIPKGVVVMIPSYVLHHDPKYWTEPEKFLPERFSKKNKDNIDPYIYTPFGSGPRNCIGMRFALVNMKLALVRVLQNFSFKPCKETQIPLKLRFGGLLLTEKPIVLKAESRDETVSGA
Sequence of Cytochrome P450 3A4 (Homo sapiens) (P08684 whole entry, looked up): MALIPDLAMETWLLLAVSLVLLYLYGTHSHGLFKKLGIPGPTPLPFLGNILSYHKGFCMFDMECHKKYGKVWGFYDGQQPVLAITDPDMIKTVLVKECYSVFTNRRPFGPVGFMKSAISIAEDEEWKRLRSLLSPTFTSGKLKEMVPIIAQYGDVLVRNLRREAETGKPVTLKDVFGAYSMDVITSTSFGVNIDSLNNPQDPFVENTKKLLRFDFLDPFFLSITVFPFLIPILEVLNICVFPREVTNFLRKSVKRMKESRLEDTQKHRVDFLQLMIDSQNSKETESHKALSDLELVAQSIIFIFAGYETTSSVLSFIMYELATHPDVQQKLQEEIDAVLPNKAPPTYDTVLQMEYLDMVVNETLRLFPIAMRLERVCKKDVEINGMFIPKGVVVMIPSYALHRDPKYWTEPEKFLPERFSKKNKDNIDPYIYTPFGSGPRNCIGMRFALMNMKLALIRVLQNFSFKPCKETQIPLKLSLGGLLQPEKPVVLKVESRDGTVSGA
Sequence of Caspase-3 (Homo sapiens) (P42574 whole entry, looked up): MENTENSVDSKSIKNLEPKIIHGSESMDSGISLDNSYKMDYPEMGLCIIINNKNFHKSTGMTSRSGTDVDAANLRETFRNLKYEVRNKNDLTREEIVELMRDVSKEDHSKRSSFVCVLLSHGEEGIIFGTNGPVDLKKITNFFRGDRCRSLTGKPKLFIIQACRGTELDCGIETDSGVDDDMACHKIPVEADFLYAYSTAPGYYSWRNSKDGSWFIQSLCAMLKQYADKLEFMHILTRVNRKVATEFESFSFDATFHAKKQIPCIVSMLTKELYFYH

O=C(c1ccccc1)C1CCCCC1
active: [6] 25 µM
not listed: CYP2E1 (gene 1571) | [13] | Caspase-3 (Homo sapiens) | [14]
inactive: all other assays above

COC(=O)CSc1cc(N=c2sc(=O)n3n2CCCC3)c(F)cc1Cl
active: [6] 38.8 µM | [7] 24 µM | CYP2E1 (gene 1571) 50 µM | [8] 13.5 µM | [12] 16 µM
not listed: [11] | Caspase-3 (Homo sapiens) | [14]
inactive: all other assays above

CCCCC(CC)CN1C(=O)C2C3C=CC(C3)C2C1=O (stereo unspecified)
inactive: BCL2L11 (gene 10018) | [2] | Caspase-3 (Homo sapiens) | [3] | [5] | [10]
active: [1] 79.3 µM | [4] 82.3 µM | [6] 88.6 µM | [7] 92 µM | CYP2C8 (gene 1558) 88.3 µM | CYP2C9 (gene 1559) 82.6 µM | CYP4A11 (gene 1579) 36.1 µM | [8] 91 µM | [9] 72.7 µM | [12] 85.7 µM

CCCCC(CC)COC(=O)c1ccccc1C(=O)O (stereo unspecified)
active: [6] 29.1 µM | CYP4A11 (gene 1579) 50.8 µM
not listed: [8] | [12] | CYP2E1 (gene 1571) | [13] | Caspase-3 (Homo sapiens) | [14]
inactive: all other assays above

CC(=O)S[C@@H]1CC2=CC(=O)CC[C@]2(C)[C@H]2CC[C@@]3(C)[C@@H](CC[C@@]34CCC(=O)O4)[C@H]12
inactive: BCL2L11 (gene 10018) | [14] | [3] | [5] | [9] | [10]
active: [1] 61.8 µM | [6] 52.6 µM | [7] 78.3 µM | CYP2C8 (gene 1558) 82.1 µM | CYP4A11 (gene 1579) 51.8 µM

Oc1ccc(C(c2ccc(O)cc2)C(Cl)(Cl)Cl)cc1
active: [1] 79.7 µM | [5] 88.4 µM | [6] 81.1 µM | [7] 78.4 µM | CYP2C8 (gene 1558) 93.2 µM | CYP2C9 (gene 1559) 93.1 µM | CYP2E1 (gene 1571) 93.8 µM | CYP4A11 (gene 1579) 93.2 µM | [8] 78.7 µM | [9] 80.3 µM | [13] 80.9 µM | [12] 79.8 µM
inactive: BCL2L11 (gene 10018) | [2] | [3] | [4] | [10]
